Measurements published in the supplement of paper PMC6555819.

These sequences were tested on VDR:RXRa (NR concentration 270 nM, RXRa partner concentration 90 nM) (assay: PBM binding z-score (relative to random genomic background probes); higher = stronger binding; sequences stand for … in GC…GCGATTGACAGCGTAGAATGAAGG).
Protocol: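 Protein-binding microarray (Agilent 4x180K custom design, double-stranded 60-nt probes: 5' GC cap, 34-nt variable region, 24-nt constant primer region; full probe sequence given). Purified or IVT nuclear receptor:RXRα heterodimers (3:1 NR:RXRα, mostly 270:90 nM) or homodimers were incubated for 1 h in PBS with 2% milk and no ligand, then detected with Alexa488 antibodies. Fluorescence from o1-orientation probes (~5 replicates averaged) was converted to z-scores against 500 random hg19 background probes. Variable regions are seed direct-repeat (DR0–DR5) sites, all their single-nucleotide variants and half-site ablations.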

Row | Sequence | PBM binding z-score
1 | TCGAGTAGGTGACCAATGGGGCATTCAGCTTTCT | -0.154
2 | GGAACTAGGGCATTCGAGTTGATAGCATGGCGAT | 1.23
3 | AGTCAAAGTTCAGGAGGAGGTAACGTAAAGCACG | 2.89
4 | CAGCCTAGGTCAGTGCCAGTATAGGAGGAACGTT | -0.0475
5 | ACAGACAGGTGAGTGAAGGTATCTCAGCTGGACG | -0.617
6 | CGAACTAGGTCATCCAGGACAGTGCATACATTGA | 4.69
7 | CATACAGGGTCAGCTAGGCCAGGGTAGGGACGGC | 3.64
8 | CCTACTGGGCCAAGGTCATTGGTCAGTCAAAGCA | 3.39
9 | CCTACTGGGCCACAAAGGTCATTGATGCCGATAA | 5.28
10 | CAAACTAGGTCAAGAGGTCGAAGTCCGCTTCCCG | 4.04
11 | CTGACTGGGGCAAAGGTTACCATACTCAGTACGA | 2.07
12 | TCATATAGGTAAATGCTAGGTGAAAGCCCGATCT | 0.543
13 | GCTGCTAGGTCAACCGATGGTCAGCTAAAGCTCG | 1.54
14 | CCTTACGGGACACGAGGTTATAGCACGACGAGCG | 0.648
15 | TCTAGTTGGTCACGGAGGTTACACACGACGGGTA | 3.16
16 | CGTCCAAGGTCATAGGAGGACAGTGAAGACAGAT | 5.21
17 | CGAACTAGGTCAAGGACAGTGACTCTCCGCACGC | 1.19
18 | ATATGTAGGTTAGCTTGGGTCATTCAGACTAGGC | 2.64
19 | ACTGACAGGTGATGAAGGTAACTCAGGCTATCAT | 0.103
20 | CCTTACGGGTCAAGGTGATAGCACGGGTGGTACG | 2.92

Row | Sequence | PBM binding z-score
21 | GCTTACGGGTCAAAGGTTATAGAATGAATAGAAT | 5.63
22 | AATACAGGGGCATCGTAGGCCAGAGTACGCACAG | 0.784
23 | TCTCGGAGGACACGAAAGGTCAGAGCCCGACATC | 3.26
24 | CGTCCAAGGTCAATGCTAGTTCAGTGAAAGCATT | 4.84
25 | CCTATTAGTTGACCATAAGGGTAACCGAAGCTCG | 0.776
26 | CAAACTAGGTCACGAAAGGTCAAAGTCGAATGAC | 6.91
27 | TTACCAAGGTGAAAGGTCGTTGACGCACGCCTTG | 3.29
28 | ACTATTAGTTGACTCAGGGCAACCGATACGACGC | 0.825
29 | TAGCCTAGGTCATGCGGTCCAGTATAGTGTCGGC | 4.75
30 | TCGAGTAGTTTAGGGGCATTCAGAATGGCGTCGA | 0.605
31 | CCTCGGATGACAGAAGGTCAGAGCTGTCCGCTTT | 1.21
32 | ATATGTAGGTCACATCCGGGTCATTCAGGCTATG | 6.03
33 | GTACCAAGGTGAATAGGTAGTTGATGAGTAGGCG | -0.15
34 | TCTTGTAGATCAGCAGGTTAAGTAAGCTGGCCAA | 0.413
35 | CCAGATAGGTGAAAGGTAACTCAGTCTGGTACGC | 0.921
36 | CCTACTGGTCCATCAGGTCATTGATATCAACGTT | 2.46
37 | GCTGCTAGGTCAGGTTGGTCAGCAAACGGGTACG | 0.616
38 | ATCTCTAGGTAAAGATAGTTCAGTGGATGCAAAT | 0.451
39 | TCGAGTAGGTTAGTCGCGGCATTCAGCCAACATA | -0.415
40 | CGTCAAAGTTCAACGTAACGTAACAGAAAGCAGC | 3.97
